Composite z-score and z-score data for five compounds are collected here from PubChem BioAssay.

The source made the active and inactive calls.

Test [1] can be described thus: small molecules captured by biotinylated probe aFSTL3 – biochemical, small-molecule microarray, fluorescence 635/667, stem cell growth factor project, primary screen (AID 1064).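 Further: measures binding of the biotinylated anti-FSTL3 antibody to printed compounds.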 To be noted: higher = more signal.
Test [2] can be described thus: binders from COS7 lysate, DM2A8 probe, primary screen, torsin A project, cell lysate, small-molecule microarray, fluorescence 635/667 (AID 1065). The note with it: higher = more signal, COS7 lysate expressing mutant human TOR1A.
A short description of test [3]: small molecules captured by biotinylated probe aFGF2 – biochemical, small-molecule microarray, fluorescence 635/667, stem cell growth factor project, primary screen (AID 1067).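 Further: measures binding of biotinylated aFGF2 protein to printed compounds on slides; z-score merges feature fluorescence and signal-to-noise across triplicate slides.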 The note with it: higher = more signal.
A short description of test [4]: small molecules captured by biotinylated probe aFGF10 – biochemical, small-molecule microarray, fluorescence 635/667, stem cell growth factor project, primary screen (AID 1071).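 Further: score merges 667 nm spot intensity and signal to noise from triplicate slides.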 The note with it: higher = more signal.
Test [5] addresses Neurogenic locus notch homolog protein 2 (Homo sapiens) (UniProt Q04721). The test can be described thus: small molecules binding Notch2 protein – biochemical, small-molecule microarray, 635 nm fluorescence, stem cell growth factors, primary screen (AID 1073). The note with it: higher = more signal.
For test [6], the target named is Pro-neuregulin-1, membrane-bound isoform (Homo sapiens) (UniProt Q02297). Kind of test: small molecules binding neuregulin-1 protein – biochemical, small-molecule microarray, fluorescence 635/667, psychiatric disease protein project, primary screen (AID 1075).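 Further: score combines 667 nm spot fluorescence with signal to noise.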 To be noted: NRG1 binding, 635 nm fluorescence, higher = more signal.
Test [7] deals with Neuregulin-1 EGF-like domain. The test can be described thus: small molecules binding NRG1 EGF domain – biochemical, small-molecule microarray, 635 nm fluorescence, primary screen (AID 1081).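 Further: binding of the protein to compounds printed on small-molecule microarray slides.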 The note with it: higher = more signal.
Test [8] in a line: FRG1 expression reporter modulators in myotubes – cell-based, C2C12 myotubes, firefly/Renilla luciferase, luminescence, FRG1 inhibition for FSHD, primary screen (AID 1084). To be noted: FRG1 promoter luciferase, higher = more signal, called active from +8 up or from −8 down.
Test [9] can be described thus: small molecules captured by biotinylated probe aFST – biochemical, small-molecule microarray, fluorescence 635/667, stem cell growth factor project, primary screen (AID 1086).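 Further: score merges 667 nm fluorescence with signal-to-noise of each printed compound spot.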 The note with it: higher = more signal.
The nature of test [10]: binders of probe aHhip on microarray, primary screen, stem cell growth factor project, biochemical, small-molecule microarray, fluorescence 635/667 (AID 1087).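 Further: score merges spot fluorescence at 667nm with spot signal to noise ratio.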 The note with it: higher = more signal.
Test [11] relates to PRMT1 (protein arginine N-methyltransferase 1). Kind of test: small molecules binding arginine methyltransferase PRMT1 – biochemical, small-molecule microarray, 635 nm fluorescence, primary screen (AID 1088).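 Further: binding of Prmt1 protein to compounds spotted on small-molecule microarray slides.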 The note with it: higher = more signal.
Test [12] is described as follows: growth effects on S. cerevisiae YJM789 – YJM789 clinical isolate, OD600, 24 h, basal, primary screen (AID 1089).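 Further: growth of clinical yeast isolate S. cerevisiae YJM 789 seeded 1000 cells per well; test concentration not given here.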 To be noted: higher = more signal, called active from +8 up or from −8 down.
Test [13] can be described thus: S. pombe growth modifiers, basal conditions – strain 972, OD600, 24 h, no modulator, primary screen (AID 1090).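 Further: basal condition with compound alone and no growth modifier present; test concentration not given here.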 To be noted: S. pombe 972 growth, higher = more signal, called active from +8 up or from −8 down.
Test [14] is described as follows: budding yeast growth modifiers under rapamycin – strain BY4716, OD600, 96 h, primary screen (AID 1091). Further: test concentration not given here. The note with it: S. cerevisiae BY4716 + rapamycin, higher = more signal, called active from +8 up or from −8 down.
The target of test [15] is Torsin-1A-interacting protein 2 (Homo sapiens) (UniProt Q8NFQ8). Kind of test: small molecules binding lysate-expressed LULL1 – cell lysate, human LULL1 lysate, 635/667 nm fluorescence, primary screen (AID 1092).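 Further: probe is lysate of COS7 cells overexpressing human LULL1; score merges per-feature 667 nm fluorescence with signal-to-noise.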 To be noted: small-molecule microarray, hLULL1 lysate binding, 635 nm fluorescence; higher = more signal.
The nature of test [16]: optical density change of DRC41 E. coli – strain DRC41, OD650, 24 h, E. coli filamentation project, primary screen (AID 1093).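 Further: MC1000 strain lacking acrAB efflux and sulA so SOS filamentation is blocked; test concentration not given here.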 The note with it: E. coli DRC41 growth, higher = more signal, called active from +8 up or from −8 down.
Test [17] is described as follows: probe aLefty2 binding to arrayed compounds – biochemical, biotinylated probe, 635/667 nm fluorescence, primary screen (AID 1094).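 Further: score merges spot fluorescence near 667 nm with spot signal-to-noise ratio.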 The note with it: small-molecule microarray, higher = more signal.
Test [18] has as its system Noggin (protein binding on small-molecule microarray). The test can be described thus: small molecules binding Noggin protein – biochemical, 635/667 nm fluorescence, primary screen (AID 1095).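 Further: score merges 667 nm feature fluorescence with signal to noise over triplicate slides.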 The note with it: 635 nm fluorescence, higher = more signal.
The target in test [19] is Neurogenic locus notch homolog protein 3 (Homo sapiens) (UniProt Q9UM47). Kind of test: small molecules binding NOTCH3 protein – biochemical, 635/667 nm fluorescence, primary screen (AID 1096). The note with it: small-molecule microarray, 635 nm fluorescence, higher = more signal.
Chain of Neurogenic locus notch homolog protein 3 (Homo sapiens) (Q9UM47 whole entry, looked up): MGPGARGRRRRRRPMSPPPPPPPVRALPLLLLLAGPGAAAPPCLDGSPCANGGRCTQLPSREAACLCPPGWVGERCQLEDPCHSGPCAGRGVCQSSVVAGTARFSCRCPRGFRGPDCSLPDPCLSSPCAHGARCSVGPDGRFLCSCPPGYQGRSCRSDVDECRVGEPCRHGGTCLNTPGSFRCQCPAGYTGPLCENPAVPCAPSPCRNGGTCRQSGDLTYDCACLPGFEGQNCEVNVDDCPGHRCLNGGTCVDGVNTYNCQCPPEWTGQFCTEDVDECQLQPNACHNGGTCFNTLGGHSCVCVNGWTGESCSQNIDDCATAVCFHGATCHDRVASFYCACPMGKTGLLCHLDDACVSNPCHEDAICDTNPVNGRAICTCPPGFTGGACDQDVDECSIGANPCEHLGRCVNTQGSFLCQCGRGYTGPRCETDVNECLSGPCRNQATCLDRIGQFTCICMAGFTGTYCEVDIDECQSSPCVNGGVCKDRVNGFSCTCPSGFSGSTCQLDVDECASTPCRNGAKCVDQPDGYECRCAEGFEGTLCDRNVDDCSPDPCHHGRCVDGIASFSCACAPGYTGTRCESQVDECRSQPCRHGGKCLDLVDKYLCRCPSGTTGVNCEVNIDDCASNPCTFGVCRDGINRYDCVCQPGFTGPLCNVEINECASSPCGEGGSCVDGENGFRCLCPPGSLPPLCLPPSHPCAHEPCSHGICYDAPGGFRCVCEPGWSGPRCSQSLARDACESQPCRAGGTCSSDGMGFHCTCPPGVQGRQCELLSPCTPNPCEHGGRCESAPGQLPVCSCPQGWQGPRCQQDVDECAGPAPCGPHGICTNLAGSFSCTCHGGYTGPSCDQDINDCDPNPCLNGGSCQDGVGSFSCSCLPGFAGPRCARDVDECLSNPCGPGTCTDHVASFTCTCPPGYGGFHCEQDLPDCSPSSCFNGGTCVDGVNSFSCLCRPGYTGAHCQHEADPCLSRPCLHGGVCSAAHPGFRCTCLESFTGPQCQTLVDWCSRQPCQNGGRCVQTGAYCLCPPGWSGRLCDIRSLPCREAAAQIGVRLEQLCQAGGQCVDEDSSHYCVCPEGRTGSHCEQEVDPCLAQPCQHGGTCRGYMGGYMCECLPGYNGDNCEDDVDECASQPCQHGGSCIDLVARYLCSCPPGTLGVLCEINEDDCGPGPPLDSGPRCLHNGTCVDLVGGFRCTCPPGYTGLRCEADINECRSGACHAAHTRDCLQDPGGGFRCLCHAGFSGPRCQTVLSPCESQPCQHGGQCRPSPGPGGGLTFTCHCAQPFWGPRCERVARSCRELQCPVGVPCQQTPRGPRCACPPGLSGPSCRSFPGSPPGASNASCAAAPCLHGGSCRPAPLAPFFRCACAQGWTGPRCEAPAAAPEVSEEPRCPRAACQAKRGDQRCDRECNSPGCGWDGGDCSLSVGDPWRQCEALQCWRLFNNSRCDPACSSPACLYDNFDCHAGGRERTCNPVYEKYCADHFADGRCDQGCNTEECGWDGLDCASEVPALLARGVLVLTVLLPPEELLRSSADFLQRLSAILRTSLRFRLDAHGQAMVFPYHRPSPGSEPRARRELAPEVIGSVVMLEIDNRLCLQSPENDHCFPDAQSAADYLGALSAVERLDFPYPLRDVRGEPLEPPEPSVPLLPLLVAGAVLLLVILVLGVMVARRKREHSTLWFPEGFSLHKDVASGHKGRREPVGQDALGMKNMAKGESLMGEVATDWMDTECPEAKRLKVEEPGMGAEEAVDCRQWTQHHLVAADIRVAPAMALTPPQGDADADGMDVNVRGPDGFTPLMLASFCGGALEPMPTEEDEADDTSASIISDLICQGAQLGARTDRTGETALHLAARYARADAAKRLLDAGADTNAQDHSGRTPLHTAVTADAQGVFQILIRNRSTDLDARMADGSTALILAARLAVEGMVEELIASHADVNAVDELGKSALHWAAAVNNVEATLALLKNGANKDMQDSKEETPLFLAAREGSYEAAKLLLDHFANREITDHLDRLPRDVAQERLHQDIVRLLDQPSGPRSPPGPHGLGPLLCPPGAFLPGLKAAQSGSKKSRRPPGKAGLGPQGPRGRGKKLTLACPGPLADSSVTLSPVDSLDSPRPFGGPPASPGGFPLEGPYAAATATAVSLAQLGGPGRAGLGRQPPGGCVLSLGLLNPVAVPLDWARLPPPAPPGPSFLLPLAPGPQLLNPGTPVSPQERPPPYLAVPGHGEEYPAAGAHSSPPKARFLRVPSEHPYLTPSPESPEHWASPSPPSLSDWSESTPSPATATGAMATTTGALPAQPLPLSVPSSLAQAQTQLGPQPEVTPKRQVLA
A short description of test [20]: probe aEGFR binding to arrayed compounds – biochemical, biotinylated probe, 635/667 nm fluorescence, primary screen (AID 1097).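 Further: probe is a biotinylated anti-EGFR antibody binding compounds printed on slides; score combines fluorescence near 667 nm and signal to noise of each spot.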 The note with it: small-molecule microarray, higher = more signal.

Chain of Neurogenic locus notch homolog protein 2 (Homo sapiens) (Q04721 whole entry, looked up, canonical isoform): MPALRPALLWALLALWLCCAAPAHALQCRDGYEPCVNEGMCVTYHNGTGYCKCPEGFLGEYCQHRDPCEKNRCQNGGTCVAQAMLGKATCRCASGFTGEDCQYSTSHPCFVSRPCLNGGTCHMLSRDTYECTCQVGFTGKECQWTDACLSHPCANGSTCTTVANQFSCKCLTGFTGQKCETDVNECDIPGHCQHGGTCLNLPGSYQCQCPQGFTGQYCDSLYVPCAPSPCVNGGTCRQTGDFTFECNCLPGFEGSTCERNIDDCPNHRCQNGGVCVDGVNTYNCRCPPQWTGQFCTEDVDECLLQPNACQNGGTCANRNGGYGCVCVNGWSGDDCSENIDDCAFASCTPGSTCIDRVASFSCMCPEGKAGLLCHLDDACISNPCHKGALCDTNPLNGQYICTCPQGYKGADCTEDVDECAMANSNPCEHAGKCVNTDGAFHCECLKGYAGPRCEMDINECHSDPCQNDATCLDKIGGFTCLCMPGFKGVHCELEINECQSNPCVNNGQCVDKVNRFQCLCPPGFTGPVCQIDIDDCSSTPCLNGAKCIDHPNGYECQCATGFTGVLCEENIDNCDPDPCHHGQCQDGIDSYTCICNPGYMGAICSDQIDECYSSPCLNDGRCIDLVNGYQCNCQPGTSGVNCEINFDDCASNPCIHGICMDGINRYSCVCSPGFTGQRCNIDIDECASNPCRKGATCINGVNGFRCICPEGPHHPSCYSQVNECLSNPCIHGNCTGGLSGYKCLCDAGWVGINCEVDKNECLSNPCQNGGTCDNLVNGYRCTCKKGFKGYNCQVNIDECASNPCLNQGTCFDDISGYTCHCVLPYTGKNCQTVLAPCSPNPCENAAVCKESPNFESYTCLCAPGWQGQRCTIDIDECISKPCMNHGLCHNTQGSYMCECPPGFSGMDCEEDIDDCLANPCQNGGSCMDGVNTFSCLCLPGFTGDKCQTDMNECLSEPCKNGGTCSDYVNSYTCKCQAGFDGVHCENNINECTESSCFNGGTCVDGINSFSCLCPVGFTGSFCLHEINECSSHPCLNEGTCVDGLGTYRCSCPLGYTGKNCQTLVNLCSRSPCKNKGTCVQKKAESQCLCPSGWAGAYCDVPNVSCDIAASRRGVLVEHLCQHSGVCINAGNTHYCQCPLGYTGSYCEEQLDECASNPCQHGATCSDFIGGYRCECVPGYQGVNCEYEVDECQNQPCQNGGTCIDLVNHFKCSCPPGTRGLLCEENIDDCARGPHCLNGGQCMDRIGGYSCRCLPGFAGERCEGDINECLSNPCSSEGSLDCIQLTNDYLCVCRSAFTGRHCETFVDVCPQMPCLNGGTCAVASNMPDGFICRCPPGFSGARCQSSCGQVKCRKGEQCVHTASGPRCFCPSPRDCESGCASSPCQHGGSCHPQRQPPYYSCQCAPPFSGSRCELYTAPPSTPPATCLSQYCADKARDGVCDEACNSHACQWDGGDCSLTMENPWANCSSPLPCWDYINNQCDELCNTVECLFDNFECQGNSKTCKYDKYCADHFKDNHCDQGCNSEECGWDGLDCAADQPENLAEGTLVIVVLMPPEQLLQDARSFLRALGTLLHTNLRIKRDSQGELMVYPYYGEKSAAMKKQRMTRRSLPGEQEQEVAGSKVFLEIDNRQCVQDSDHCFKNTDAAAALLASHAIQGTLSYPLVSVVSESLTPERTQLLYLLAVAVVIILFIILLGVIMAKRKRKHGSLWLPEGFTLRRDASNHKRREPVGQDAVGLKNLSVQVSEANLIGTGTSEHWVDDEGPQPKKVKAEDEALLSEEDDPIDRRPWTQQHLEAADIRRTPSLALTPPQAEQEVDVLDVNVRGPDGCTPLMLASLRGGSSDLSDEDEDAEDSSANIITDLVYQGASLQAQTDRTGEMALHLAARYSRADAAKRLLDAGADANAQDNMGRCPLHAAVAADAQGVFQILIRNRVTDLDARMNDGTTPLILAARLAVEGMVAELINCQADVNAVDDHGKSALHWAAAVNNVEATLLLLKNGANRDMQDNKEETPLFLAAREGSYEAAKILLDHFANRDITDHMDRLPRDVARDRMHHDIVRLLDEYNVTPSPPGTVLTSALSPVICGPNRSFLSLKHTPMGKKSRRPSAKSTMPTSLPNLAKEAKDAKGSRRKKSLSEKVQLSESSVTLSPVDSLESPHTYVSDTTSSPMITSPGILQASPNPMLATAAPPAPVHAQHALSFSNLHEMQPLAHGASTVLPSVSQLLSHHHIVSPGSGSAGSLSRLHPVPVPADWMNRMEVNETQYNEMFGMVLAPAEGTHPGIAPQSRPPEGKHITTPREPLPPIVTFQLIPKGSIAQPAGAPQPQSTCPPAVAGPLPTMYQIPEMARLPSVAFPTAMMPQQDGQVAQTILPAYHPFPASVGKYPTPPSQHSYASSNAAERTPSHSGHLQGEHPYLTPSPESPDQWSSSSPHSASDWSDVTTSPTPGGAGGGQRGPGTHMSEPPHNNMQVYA

On to `CC(C)C[C@@H]1NC(=O)[C@@H]2C[C@H](C(=O)O)[C@H](c3cccc(OCCO)c3)N2C1=O`, for which the composite z-score in test [1] is 0.73; in test [2], 0.363; in test [3], -0.0403; in test [4], -0.276; in test [5], -0.475; in test [6], 0.402. The composite z-score was 0.643 in [7]; -0.235 in [9]; -0.264 in test [10]; 0.64 in test [11]; 1.89 in test [15]; -0.173 in [17]. For the same compound, the composite z-score in test [18] is -0.0135; in [19], -0.155; in test [20], -0.229. Further, the z-score in test [8] is 1.29 (inactive); in test [12] it was -0.19 (inactive); in [13] it was -0.734 (inactive); in test [14], -0.56 (inactive); in [16], 1.06 (inactive).

Consider `C=CCC(OC(C)=O)[C@@H]1[C@@H](N(Cc2ccc(-c3ccccc3)cc2)C(=O)c2ccc(-c3ccccc3)cc2)c2cc(OCCCO)ccc2N1C(=O)Cc1ccc2ccccc2c1` (stereo not given in full), for which the composite z-score in [1] was -0.519; in [2] it was 0.574; in test [3], -0.117; in [4], 0.0381; in test [5], 0.186; in test [6], 0.0278. The composite z-score in test [7] was -0.6; in test [9], 0.2; in [10] it was -0.0631; in test [11] it was 0.758; in [15] it was 0.765; in test [17], -0.119. The figures for the composite z-score in test [18], in [19] and in test [20] were 0.233, 0.3 and -0.17, respectively. Moreover, the z-score is 0.187 (inactive) in [8]; -0.609 (inactive) in test [12]; -0.214 (inactive) in test [13]; 0.218 (inactive) in test [14]; -0.763 (inactive) in test [16].

As for `CC(C)C(CO)N1C(=O)[C@@H]2C3C(=O)OCCC/C=C\[C@H]3OC23C=CCN(CCN2CCOCC2)C(=O)[C@@H]13` (stereo not given in full), the composite z-score was -0.364 in [1]; -0.306 in test [2]; -0.116 in test [3]; -0.294 in [4]; -0.853 in test [5]; -0.197 in [6]. In addition, the composite z-score in test [7] was 0.366; in [9], -0.139; in test [10], 0.0623; in test [11], 0.463; in test [15] it was -0.272; in [17] it was -0.245. The composite z-score is 0.0867 in [18], 0.0008 in test [19] and -0.146 in test [20]. For the same compound, the z-score was 1.3 (inactive) in test [8]; 0.366 (inactive) in test [12]; -0.21 (inactive) in test [13]; 0.205 (inactive) in [14]; -0.241 (inactive) in test [16].

For `C=CC[C@@]1(C(=O)NCCN2CCOCC2)N=C(c2ccc(OCCCO)cc2)O[C@@H]1c1ccccc1N=[N+]=[N-]`, the composite z-score was 1.4 in test [1]; -0.355 in [2]; -0.119 in [3]; 0.686 in test [4]; 0.322 in [5]; 1.37 in test [6]. Also, the composite z-score was 1.03 in test [7]; 0.803 in test [9]; -0.0645 in test [10]; 0.513 in test [11]; 2.03 in [15]; 0.293 in test [17]. Also, the composite z-score in test [18] was 0.26; in test [19], -0.483; in [20] it was 0.38. In addition, the z-score in test [8] was 2.98 (inactive); in test [12], 0.658 (inactive); in test [13] it was -0.211 (inactive); in [14], 0.408 (inactive); in test [16] it was -0.0403 (inactive).

On to `CC#CC(=O)Oc1ccccc1C=CC(=O)OCC`, for which the composite z-score in test [1] was -0.156; in [2] it was -0.0011; in test [3] it was -0.0268; in test [4] it was 0.238; in test [5], 0.53; in [6], 0.133. The composite z-score in test [7] is 0.448; in [9] it was 0.163; in [10], -0.125; in test [11] it was 0.779; in test [15] it was 1.33; in [17], -0.0549. In addition, the results for the composite z-score in [18], in [19] and in test [20] were 0.664, 0.225 and -0.0531, respectively. Besides, the z-score in test [8] is 0.809 (inactive); in [12], -2.32 (inactive); in test [13], -15.4 (active); in [14], -2.16 (inactive); in [16] it was 0.316 (inactive).
